High-throughput results (PubChem BioAssay)
Hits are enriched below; roughly 3.8% of the tested compounds scored in any of these assays.
697 NFkB inh = lowers PMA/ionomycin-induced NF-kB signal in 697 B cells; 697 B-cell NF-kB luciferase reporter, 16 h; inhibition, % at 4 µM; 330,000 tested, 0.33% active; AID 435022; in the data active = inhibition above about 35%
Jurkat NFkB inh = inhibitors of the PMA/ionomycin-induced NF-kB reporter in Jurkat cells; AID 435003; inhibition, % at 4 µM; 330,000 tested, 0.53% active; PMA/ionomycin-induced NF-kB luciferase reporter, luminescence; in the data active = inhibition above about 50%
Shn3 inh set2 = Schnurri-3 reporter inhibition in Clone20 osteoblasts; Clone20 osteoblast Shn3 3'UTR firefly luciferase, 24 h; inhibition, % at 12.5 µM; 360,000 tested, 0.52% active;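 active = mean inhibition of at least 75% with every replicate also reaching 75%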;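 note: 0% = median of neutral control wells and 100% = pilot-screen positive control compound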
Gli-Sufu block = antagonists of Gli-Sufu signaling; Sufu-KO-LIGHT fibroblasts, Gli luciferase reporter luminescence; inhibition, % at 5 µM; 340,000 tested, 0.74% active; AID 588413;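 active = inhibition above about 55%, limit read from the data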;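 note: 0% = DMSO-treated cells and 100% = wells with medium but no cells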
Mdm2-MdmX inh = inhibitors of human Mdm2/MdmX interaction; SaOS-2 split-luciferase Mdm2/MdmX complementation, luminescence; O15151+Q00987; 330,000 tested, 3% active; inhibition, % at 8 µM;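 active = inhibition of at least 50% at 8 µM in the primary screen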
Target sequence (O15151 whole entry, looked up): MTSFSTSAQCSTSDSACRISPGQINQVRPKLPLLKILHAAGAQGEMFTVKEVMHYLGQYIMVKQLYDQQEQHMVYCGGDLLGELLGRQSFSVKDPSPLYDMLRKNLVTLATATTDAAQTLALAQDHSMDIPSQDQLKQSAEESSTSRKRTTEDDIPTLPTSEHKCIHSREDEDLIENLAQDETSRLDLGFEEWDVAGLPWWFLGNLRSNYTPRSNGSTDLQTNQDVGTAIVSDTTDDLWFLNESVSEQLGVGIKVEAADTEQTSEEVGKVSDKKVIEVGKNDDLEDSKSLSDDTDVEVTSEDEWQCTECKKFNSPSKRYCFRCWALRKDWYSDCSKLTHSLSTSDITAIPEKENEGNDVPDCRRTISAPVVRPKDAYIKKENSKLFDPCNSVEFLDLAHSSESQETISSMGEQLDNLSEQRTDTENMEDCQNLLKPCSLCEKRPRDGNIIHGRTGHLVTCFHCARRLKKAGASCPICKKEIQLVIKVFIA
Target sequence (Q00987 whole entry, looked up): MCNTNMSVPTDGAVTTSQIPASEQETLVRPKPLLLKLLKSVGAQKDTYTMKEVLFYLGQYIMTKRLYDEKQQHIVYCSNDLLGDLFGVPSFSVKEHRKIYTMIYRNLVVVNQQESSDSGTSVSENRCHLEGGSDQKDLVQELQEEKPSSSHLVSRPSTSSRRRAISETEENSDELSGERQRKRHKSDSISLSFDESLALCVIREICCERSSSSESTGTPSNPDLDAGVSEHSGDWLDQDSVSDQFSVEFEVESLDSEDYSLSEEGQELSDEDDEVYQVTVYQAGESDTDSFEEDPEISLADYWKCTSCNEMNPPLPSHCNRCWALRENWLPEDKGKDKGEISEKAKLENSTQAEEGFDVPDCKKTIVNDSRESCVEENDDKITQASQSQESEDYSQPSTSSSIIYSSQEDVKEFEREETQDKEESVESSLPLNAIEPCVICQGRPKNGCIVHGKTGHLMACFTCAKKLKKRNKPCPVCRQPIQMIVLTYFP
Mdm2 MdmX conf = human Mdm2/MdmX binding inhibition, confirmed; inhibition, % at 8 µM; shares compounds with Mdm2-MdmX inh; 10,000 tested, 55% active; luminescent assay; in the data active = inhibition above about 40%
Full FLuc ctr = full-length luciferase inhibition in Mdm2/MdmX counter-screen; SaOS-2 full-length luciferase counterscreen, luminescence; 6,200 tested, 77% active; shares compounds with Mdm2-MdmX inh; inhibition, % at 8 µM; AID 504607;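 active = mean inhibition at 8 µM reaching about 37%, which flags the compound as non-specific, limit read from the data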;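 note: p53-null SaOS-2 cells with luciferase driven by a doxycycline-inducible promoter; compound on cells about two nights before reading with doxycycline added after day one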
* hit, by the source's call; x = not tested or not shown.

SMILES | 697 NFkB inh | Jurkat NFkB inh | Shn3 inh set2 | Gli-Sufu block | Mdm2-MdmX inh | Mdm2 MdmX conf | others
O=S(=O)(c1ccccc1)c1cnc(-c2cccnc2)nc1-c1ccccc1 | 12 | 6 | 2 | 14 | -20 | x
COc1cc(SC)ccc1C(=O)Nc1ncc(C)s1 | -134 | -67 | 41 | 18 | 71* | 56* | Full FLuc ctr=71*
Cn1c(=O)c2c(SCc3cccc(C(F)(F)F)c3)nc(-c3ccco3)nc2n(C)c1=O | -8 | -7 | -49 | 9 | 83* | -9
O=C(O)C(CCc1ccccc1)(Cc1ccccc1)C(=O)O | x | x | 9 | 2 | x | x
CCCc1cc(C(=O)Nc2ccc(C)cc2)no1 | -49 | -129 | -54 | -22 | -118 | x
Cc1cc(C)cc(N=c2c([N+](=O)[O-])nn(-c3ccc4c(c3)OCCO4)n2O)c1 | 33 | 26 | -7 | 31 | 70* | 65* | Full FLuc ctr=45*
CCOc1ccc2nc(NC(=O)Nc3ccccc3)sc2c1 | -172 | -123 | -27 | -95 | -141 | x
COc1ccc(N(C)S(=O)(=O)c2cccc(C(=O)Nc3cccc(C(=O)NC4CC4)c3)c2)cc1 | -7 | -3 | -13 | 22 | 27 | x
Cc1ccc([C@@H]2CC=C(C(=O)O)[C@H](c3cccc(Cl)c3)N2S(=O)(=O)c2ccccc2C)cc1 | -2 | -9 | -7 | -3 | -1 | x
COc1ccc(C(=O)O/N=C(\N)Cc2cccs2)cc1OC | -65 | 4 | -7 | -5 | 86* | 51* | Full FLuc ctr=68*
CCN(C(=O)CSc1nc(-c2cccs2)nc2ccccc12)C1CCS(=O)(=O)C1 (centres undefined) | 14 | -12 | 5 | 11 | 22 | x
CC(=O)Nc1ccc(NC(=O)c2ccc(COc3ccccc3)cc2)cc1 | -22 | -14 | -13 | -3 | -10 | x
O=C(N/N=C/c1cccnc1)c1cc(-c2ccccc2)nc2ccccc12 | -1 | -9 | 11 | 4 | 15 | x
Cc1c(NC(=O)COC(=O)c2cccc(F)c2)c(=O)n(-c2ccccc2)n1C | x | x | -14 | x | x | x
C[C@H](CO)N1C[C@H](C)[C@@H](CN(C)S(C)(=O)=O)Oc2ccc(NC(=O)Nc3ccc(C(F)(F)F)cc3)cc2C1=O | 14 | 8 | -3 | 0 | -13 | x
Cc1nnc2c(SC(C)C)nc3ccccc3n12 | -4 | -9 | -17 | 1 | 38 | x
COc1cc([N+](=O)[O-])cc(/C=N/NC(=O)c2ccc(C)nc2)c1O | -19 | -20 | -7 | -3 | 67* | 54* | Full FLuc ctr=81*
Cc1ccc(C(=O)OCn2ncc(Cl)c(Cl)c2=O)cc1 | 1 | 14 | 91* | 3 | 90* | 100* | Full FLuc ctr=1
CC(/C=C1\SC(=S)N(CCC(=O)Nc2ccc(O)cc2)C1=O)=C\c1ccccc1 | -6 | 2 | -4 | 6 | 62* | 23
COc1ccccc1[C@H]1C(c2cccc(C)c2)=NN(c2ccccc2)[C@@H]1CO | -9 | x | 12 | 50 | 56* | 36
Cc1cc2nc(/N=C(\N)NC(=O)C(C)C)nc(C)c2cc1C | 14 | 27 | 78 | 6 | 56* | 38 | Full FLuc ctr=84*
CSc1ccc(-c2nnn(CC(=O)NCc3ccccc3)n2)cc1 | -10 | 12 | 2 | 3 | 50 | 30
O=c1c2ccccc2nc(/C=C/c2c[nH]c3ccccc23)n1CCO | -48 | -82 | -38 | -30 | -36 | x
CCC(C)NC(=O)c1c(N)n(/N=C/c2cccnc2)c2nc3ccccc3nc12 (centres undefined) | 14 | 7 | 2 | 11 | 65* | 60* | Full FLuc ctr=61*
C[C@H](CO)N1C[C@H](C)[C@@H](CN(C)S(=O)(=O)c2ccccc2)Oc2ccc(NS(=O)(=O)c3ccccc3)cc2C1=O | 14 | -3 | 8 | -10 | 11 | x
SMILES | 697 NFkB inh | Jurkat NFkB inh | Shn3 inh set2 | Gli-Sufu block | Mdm2-MdmX inh | Mdm2 MdmX conf | others
COc1ccc(-c2cc(C(F)(F)F)nc(S(=O)(=O)CCCC(=O)Nc3cc(C)on3)n2)cc1OC | x | x | 55 | 8 | x | x
O=C([C@@H]1CCCN1C1=NS(=O)(=O)c2ccccc21)N1CCN(c2ccccc2)CC1 | x | x | -13 | x | x | x
CCOc1ccccc1Nc1cc2n(c(=O)n1)CCc1cc(OC)c(OC)cc1-2 | 18 | 11 | 21 | 15 | 29 | x
CCOC(=O)c1cn(Cc2ccc(C)cc2)c2cc(F)ccc2c1=O | -3 | 9 | -9 | 3 | 9 | x
CC1=C(C(=O)OC2CCCCCC2)C(c2ccc(C)o2)C2=C(CCCC2=O)N1 (centres undefined) | -1 | -1 | 13 | 4 | 14 | x
CCc1cccc(CC)c1-n1c(SCC(=O)N2CCc3ccccc32)nc(O)cc1=O | -1 | -6 | 13 | -3 | 8 | x
CCC1NC(=O)c2cccnc2-n2c1nc1ccc(OC)cc1c2=O (centres undefined) | x | x | -13 | x | x | x
CSc1c(CC(=O)Nc2ccccc2)n(C)c2ccccc12 | -124 | -26 | 11 | 4 | 50* | -35
CC(C)N(C(=O)[C@H]1C[C@H](CC(=O)NCC23CC4CC(CC(C4)C2)C3)C(=O)N2CCc3c([nH]c4cc(CCC(=O)N(C)C)ccc34)[C@]12C)C(C)C | 15 | x | 30 | 19 | 81* | 43* | Full FLuc ctr=60*
Cc1ccc(C)c(C(=O)Nc2cc(C)nn2-c2nc(C)cc(C)n2)c1 | -12 | 24 | 13 | 10 | 57* | 39 | Full FLuc ctr=60*
Cc1ccc(NC(=O)CSc2nsc(SCC(=O)Nc3ccc(C)cc3C)c2C#N)c(C)c1 | 14 | -11 | 34 | 8 | 83* | 23
CCOC(=O)c1cnc(Nc2nc3ccccc3o2)nc1C | -23 | 24 | 50 | 40 | 57* | 58* | Full FLuc ctr=44*
Cc1cccc(Nc2nc(N)c([N+](=O)[O-])c(NCc3ccccc3)n2)c1 | -14 | 8 | 2 | 22 | 52* | 33
C[C@H](CO)N1C[C@H](C)[C@H](CN(C)S(=O)(=O)c2cn(C)cn2)Oc2ccc(NC(=O)Nc3ccc(C(F)(F)F)cc3)cc2CC1=O | -42 | 8 | 2 | -11 | 2 | x
N=c1c2c(-c3ccccc3)c(-c3ccccc3)n(Cc3ccco3)c2ncn1CCO | -24 | 33 | 4 | 7 | 82* | 61* | Full FLuc ctr=57*
O=C(CSc1nnc(-c2ccc(F)cc2)n1CC1CCCO1)NCc1ccco1 (centres undefined) | -20 | -6 | 12 | 4 | 23 | x
CCN(CC)CCOc1ccc2c(c1)C(=NO)c1cc(OCCN(CC)CC)ccc1-2 | -10 | -21 | -2 | 4 | 96* | 91* | Full FLuc ctr=44*
N#C/C(=C\C=C\c1ccccc1[N+](=O)[O-])C(=O)NC1CCCCC1 | -137 | 28 | 3 | -3 | 99* | 61* | Full FLuc ctr=54*
CC1(c2ccccc2)NC(=O)N(CC(=O)Nc2ccc(S(=O)(=O)NC3=NCCCCC3)cc2)C1=O (centres undefined) | x | x | -17 | 3 | x | x
Cc1cccc(OCC(=O)Nc2ccccc2N2CCN(C(=O)C(C)C)CC2)c1C | -21 | 0 | 14 | 12 | 100* | 6
